Compound activity as filed in PubChem.
Tau fluor counter: counter-screen for tau fibril formation inhibitors | tau K18 P301L Alexa594 fluorescence, heparin fibrillization | Potency, µM (highest dose often 57.7 µM), inactives show at the top dose activity change, negative = decrease | 280,000 compounds, 0.93% hits | AID 1463; further: nearly all actives have a fitted effect of over 55% in size
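Human K18 P301L tau (15 uM unlabeled plus 0.24 uM Alexa 594-labeled, final) in 100 mM sodium acetate pH 7 was mixed with compound and 20 uM heparin and incubated 6 hr at 37 C.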
Tau ThT inhib: tau fibrillization inhibition (ThT binding); Potency, µM (top dose mostly 57.4 µM), for the others: at the top dose activity, negative = inhibition, usual class: inhibitors; recombinant tau K18 P301L (four-repeat tau fragment), heparin-induced fibrillization, ThT fluorescence; 270,000 compounds, 2.1% hits; AID 1460; further: nearly all actives have a fitted effect of over 55% in size
Target sequence (P10636 561-689 P618L limits assumed): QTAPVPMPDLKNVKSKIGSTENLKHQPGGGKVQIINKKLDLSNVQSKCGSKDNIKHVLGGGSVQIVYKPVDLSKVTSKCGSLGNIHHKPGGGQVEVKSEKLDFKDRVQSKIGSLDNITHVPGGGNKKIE
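Tau K18 P301L fragment (15 uM unlabeled plus 0.24 uM Alexa 594-labeled) in 100 mM sodium acetate pH 7 with compound, fibrillization induced by 20 uM heparin for 6 hr at 37 C. Thioflavin T (30 uM) added, fluorescence read after 1 hr (ex 450, em 510 nm).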
KDM4E inh: blocks human JMJD2E demethylase activity | Potency, µM (titrated, usually from 57.1 µM), inactives show top-dose activity change, negative = inhibition, usual class: inhibitors | 230,000 compounds, 1.6% hits | JMJD2E catalytic domain, FDH-coupled NADH fluorescence (FDH is formaldehyde dehydrogenase);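 further: 0% = wells with enzyme and -100% = buffer wells without enzyme; nearly all actives have a fitted effect of over 50% in size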
Tau fibril FP: inhibitors of human tau fibril formation; Potency, µM (top dose mostly 57.7 µM), without a hit: top-dose activity, negative = inhibition, usual class: inhibitors; K18 P301L tau heparin fibrillization, Alexa594 FP, 6 h; 280,000 compounds, 0.39% hits; AID 1468; further: nearly all actives have a fitted effect of over 55% in size
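Steps: dispense K18 P301L tau (15 uM plus 0.24 uM Alexa 594 tracer, final) in pH 7 sodium acetate; add compound; add heparin (20 uM final); incubate 6 hr, 37 C; add ThT (30 uM final); after 1 hr ambient, read FP.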
GoLoco inh red: blocks human Gai1 binding to RGS12 GoLoco peptide, red readout. P63096. Gai1:RGS12 GoLoco peptide FP, rhodamine, 10 min. Potency, µM (series often up to 61.6 µM), without a hit: at the top dose activity, negative = inhibition, actives largely listed as inhibitors. 230,000 compounds, 0.44% hits; active means well fitted inhibition curve with a large enough effect, not every such curve was filed as active; inactive means no such curve, though single readings can be large or run the other way; further: nearly all actives have a fitted effect of over 30% in size
Target sequence (P63096 whole entry, looked up): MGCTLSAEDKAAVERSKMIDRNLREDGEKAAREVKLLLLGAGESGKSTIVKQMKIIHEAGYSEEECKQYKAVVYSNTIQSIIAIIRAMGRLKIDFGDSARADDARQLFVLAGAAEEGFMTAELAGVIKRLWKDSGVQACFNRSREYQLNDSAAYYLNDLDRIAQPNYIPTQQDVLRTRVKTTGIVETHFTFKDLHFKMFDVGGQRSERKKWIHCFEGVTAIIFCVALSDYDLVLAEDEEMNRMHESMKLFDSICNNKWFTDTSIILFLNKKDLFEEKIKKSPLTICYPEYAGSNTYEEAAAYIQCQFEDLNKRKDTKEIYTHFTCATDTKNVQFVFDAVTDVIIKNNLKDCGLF
* marks the source's active call; other numbers are inactive results; ? = inconclusive; / = no result shown; [ ] = dose if it differs, or a comment. Shown are actives, neighbours in structure and some others; about 3.4% of the full set was active somewhere. Unless noted, the call rests on the fitted dose curve; in most records, active means well fitted curve in the direction sought with a large enough effect; inconclusive means small, poorly fitted or top-dose-only effect, or another doubt; inactive means no such curve, though single readings can be large; an effect the other way counts as inactive or inconclusive. Unless noted, on the % scale 0 is the no-effect control and ±100 the full control effect; potency means the concentration at half of the fitted maximal effect.

SMILES	Tau fluor counter	Tau ThT inhib	KDM4E inh	Tau fibril FP	GoLoco inh red
O=C(/C=C/c1cccc([N+](=O)[O-])c1)n1cnc2ccccc21	?	12.6µM*	-8.9%	?	28.2%
C=CCSc1nnc2nc3c(nn12)c1cc(C)ccc1n3CC=C	-5.0%	28.2µM*	-3.0%	3.1%	-21.8%
CC(=O)C1=C(c2ccccc2)NC(=O)NC1c1ccc(O)c(O)c1 (stereo not drawn)	-17.2%	?	?	-9.3%	-9.0%
COc1ccc2c(c1)CCc1cc(C(=O)N3CCN(c4ccc(N5CCOCC5)nn4)CC3)sc1-2	-23.7%	8.91µM*	?	?	-5.6%
CC(C)C[C@H](N)CSSC[C@@H](N)CC(C)C	-15.2%	5.01µM*	-1.8%	?	-6.0%
COc1cc(Cl)c(C)cc1NC(=O)Cn1cc(S(=O)(=O)N2CCN(c3ccccc3F)CC2)c2ccccc2c1=O	-10.7%	-2.1%	/	?	/
COc1ccc(C(=O)N2CCC[C@@]3(CCN(C(=O)Nc4ccccc4)C3)C2)cc1	/	/	/	/	3.8%
C=Cc1ccc(Cn2c(C(=O)O)c(CNC3CCCCC3)c3ccc(OC)cc32)cc1	-18.4%	?	/	-7.5%	/
CC(Oc1ccc(Br)cc1)C(=O)Nc1ncn[nH]1 (stereo not drawn)	-10.7%	-2.5%	/	-1.1%	/
CC(C)C(=O)OCC(=O)Nc1ccc(N=Nc2ccccc2)cc1	?	7.94µM*	-0.6%	?	10.0%
O=C(NC(CSCc1ccccc1)C(=O)N/N=C/c1ccc(O)cc1O)c1ccc([N+](=O)[O-])cc1 (stereo not drawn)	12.6µM*[quencher]	?	?	?	6.4%
O=C(Nc1ccc2nc(-c3ccco3)c(-c3ccco3)nc2c1)NC1CC1	12.6µM*[quencher]	7.08µM*	?	?	2.2%
COC(=O)c1ccccc1NC(=O)c1cc(=O)c2ccc(C)c(C)c2o1	-0.4%	-0.2%	/	-3.5%	/
O=C(Nc1ccc(Br)cc1F)c1ccc2nc(CCc3ccccc3)oc2c1	-7.0%	?	/	-6.4%	/
CCN1C(=O)/C(=C2/C=Cc3ccccc3N2C)OC1=S	-14.7%	3.16µM*	3.9%	-3.5%	9.4%
CC(C)(C)OC(=O)C1=NOC2(C=CC(=O)C=C2)C1	-11.0%	12.6µM*	-10.7%	?	0.4%
O=C(Nc1ccc(Oc2ccc3c(c2)C(=O)N(c2ccc(O)cc2)C3=O)cc1)c1cccs1	2.0%	1.1%	-2.1%	14.1µM*	3.2%
O=C(CSc1nnnn1C1CCCCC1)N1CCN(C(=O)c2ccco2)CC1	-53.5%	3.55µM*	?	9.3%[2.34 µM]	18.1%
CC(C)CN1C(=O)c2ccc(NC(=O)c3cccs3)cc2C1=O	?	-9.8%	?	?	4.3%
COc1ccc(OC)c(CNC(=O)Nc2cn(CC(C)C)c(=O)c3ccccc23)c1	-5.6%	-0.1%	/	10.0%	/
O=C(c1ccc2c(c1)N(Cc1ccccc1)C(=O)c1ccccc1S2(=O)=O)N1CCc2ccccc21	-12.7%	2.4%	/	-9.2%	/
C/C(=N\NC(=O)c1cc(-c2ccccn2)nc2ccccc12)c1cccc([N+](=O)[O-])c1	-19.0%	0.7%	7.0%	-11.1%	6.3%
CSc1cccc(NC(=O)c2cnn(-c3ccc(F)cc3)c2-n2cccc2)c1	?	-13.6%	/	-4.3%	/
COC(=O)c1c(-c2cccs2)csc1NC(=O)c1cc(OC)c(OC)c(OC)c1	-20.2%	11.2µM*	/	?	/
O=C(Cn1c(SCCOc2ccccc2Cl)nc2ccccc21)N1CCCCC1	-15.1%	-17.1%	/	-3.8%	/
SMILES	Tau fluor counter	Tau ThT inhib	KDM4E inh	Tau fibril FP	GoLoco inh red
Cc1cc(C(=O)N/N=C/C=C/c2ccc([N+](=O)[O-])cc2)n[nH]1	-17.5%	1.78µM*	-7.3%	-0.2%	7.6%
COc1ccc(-c2cc(C(F)(F)F)nc(SCCC(=O)Nc3cc(C)on3)n2)cc1	-2.8%	-1.8%	22.4µM*	-7.0%	6.2%
COc1ccccc1Nc1nc(-c2ccc3c(c2)NC(=O)CO3)cs1	11.2µM*[quencher]	14.1µM*	-11.4%	5.7%	4.3%
O=C(O)c1ccc(-c2ccc(/C=C3\NC(=O)N(Cc4ccc(Cl)cc4)C3=O)o2)cc1Cl	-25.6%	28.2µM*	?	?	3.9%
N#C/C(=C\c1cc2ccccc2nc1N1CCCCC1)C(N)=O	-4.8%	?	5.4%	2.5%	21.1%
Cc1nn(-c2ccccc2)c2c1C(c1cccs1)C(C#N)=C(N)O2 (stereo not drawn)	?	?	-22.9%	-5.5%	3.7%
O=C(NN=C1CCN(Cc2ccccc2)CC1)c1cc2ccccc2cc1O	?	12.6µM*	28.2µM*	1.4%	2.2%
CN1CCN(NS(=O)(=O)c2cccs2)CC1	-16.9%	12.6µM*	-1.0%	?	-1.7%
